Drawing on PubChem BioAssay (Tox21), this text covers outcome and Potency for eight molecules.

Assay [1] is described as follows: qHTS assay to test for compound auto fluorescence at 535 nm (green) in HEK293 cells (AID 720680). (Quantitative high-throughput screening tests each substance at several concentrations.)
Assay [2] is described as follows: qHTS assay to test for compound auto fluorescence at 460 nm (blue) in HEK293 cell free culture (AID 720681). The essentials: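 Test compounds were pinned into cell-free culture medium (DMEM with 10% FBS) and fluorescence was read directly at Ex/Em 405/460 nm. Signals were expressed as fluorescence equivalents of triamterene, with DMSO vehicle as control.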
Assay [3] can be described thus: qHTS assay to test for compound auto fluorescence at 535 nm (green) in HEK293 cell free culture (AID 720682). In a few lines:
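Each library compound, or DMSO control, is added by pintool to medium alone, comprising DMEM and 10% FBS. Emission at 535 nm following 485 nm excitation is quantified against fluorescein.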

Assay [4] can be described thus: qHTS assay to test for compound auto fluorescence at 590 nm (red) in HEK293 cell free culture (AID 720683). In a few lines:
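Tox21 10K library compounds were pinned into cell-free DMEM with 10% FBS and fluorescence was read at excitation 540 nm. Activity is expressed as Rose Bengal sodium equivalency.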

Assay [5] in a line: qHTS assay to test for compound auto fluorescence at 590 nm (red) in HepG2 cell free culture (AID 720684). In a few lines: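 Readout: intrinsic compound fluorescence at 590 nm emission after 540 nm excitation, scaled to Rose Bengal sodium. Matrix was cell-free MEM with 10% FBS; DMSO vehicle wells served as control.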
Assay [6] is described as follows: qHTS assay to test for compound auto fluorescence at 460 nm (blue) in HepG2 cell free culture (AID 720685). In a few lines:
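Cell-free plates of MEM plus 10% FBS received 23 nL compound or DMSO vehicle; blue-channel (405/460 nm) intensity scored against triamterene as reference fluorophore.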

The nature of assay [7]: qHTS assay to test for compound auto fluorescence at 535 nm (green) in HepG2 cell free culture (AID 720686).
Assay [8] is described as follows: qHTS assay to test for compound auto fluorescence at 460 nm (blue) in HepG2 cells (AID 720687). The essentials:
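Cells (2,000/well in MEM with 10% FBS) attached overnight at 37 C, then were exposed to compound or DMSO for 1 hr at 37 C, 5% CO2. Fluorescence read at Ex/Em 405/460 nm, expressed as triamterene-equivalent signal.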

The target of assay [9] is Glucocorticoid receptor (Homo sapiens) (UniProt P04150). The assay can be described thus: qHTS assay to identify small molecule agonists of the glucocorticoid receptor (GR) signaling pathway (AID 720691; active = well fitted activation curve with a large enough effect in the signal ratio in the repeat runs, not every such curve was filed as active; inconclusive = weak or mixed curves, or effect the other way; inactive = no such curve, though single readings can be large or run the other way; the % refers to the signal ratio; also: potency is read from the fitted curve at half-maximal effect). Particulars: GR-bla HeLa, beta-lactamase reporter ratio, 18 h; activation: at 62.4 µM (top of the series). The essentials:
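Compounds in DMSO, alongside positive controls, were added to GR-bla HeLa reporter cells and incubated 18 h at 37 C; GRE-driven beta-lactamase was detected by fluorescence after 2 h with FRET substrate at room temperature.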

For assay [10] the target is unchanged. The assay can be described thus: qHTS assay to identify small molecule antagonists of the glucocorticoid receptor (GR) signaling pathway (AID 720692; active = well fitted inhibition curve with a large enough effect in the signal ratio in the repeat runs, not every such curve was filed as active; inconclusive = weak or mixed curves, or effect the other way; inactive = no such curve, though single readings can be large or run the other way; the % refers to the signal ratio). In a few lines:
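In a 1536-well cell format, compounds were added 4 h after seeding GR-bla HeLa cells, together with dexamethasone at 5 nM final; reporter activity was measured by FRET-substrate fluorescence following 18 h at 37 C.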

A short description of assay [11]: qHTS assay to identify small molecule antagonists of the glucocorticoid receptor (GR) signaling pathway - cell viability counter screen (AID 720693). Also: nearly all actives have a fitted effect of over 55% in size.
Assay [12] in a line: qHTS assay for identifying genotoxic compounds that show differential cytotoxicity against isogenic chicken DT40 cell lines with known DNA damage response pathways - wild type cell line (AID 743012). Also: nearly all actives have a fitted effect of over 60% in size. Also: potency is read from the fitted curve at half-maximal effect. In a few lines:
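Viability of DNA repair-proficient chicken DT40 cells was assessed by CellTiter-Glo luminescence following 40 h compound exposure at 37 C/5% CO2.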

The nature of assay [13]: qHTS assay for identifying genotoxic compounds that show differential cytotoxicity against isogenic chicken DT40 cell lines with known DNA damage response pathways - Rev3 mutant cell line (AID 743014). Also: nearly all actives have a fitted effect of over 55% in size. Also: potency is read from the fitted curve at half-maximal effect.
Assay [14] can be described thus: qHTS assay for identifying genotoxic compounds that show differential cytotoxicity against isogenic chicken DT40 cell lines with known DNA damage response pathways - Rad54/Ku70 mutant cell line (AID 743015). Also: nearly all actives have a fitted effect of over 60% in size. Also: potency is read from the fitted curve at half-maximal effect.
The nature of assay [15]: qHTS assay to identify small molecule antagonists of the androgen receptor (AR) signaling pathway - cell viability counter screen (AID 743033; also: nearly all actives have a fitted effect of over 45% in size).
Assay [16] can be described thus: qHTS assay to identify small molecule antagonists of the androgen receptor (AR) signaling pathway using the MDA cell line - cell viability counter screen (AID 743041; also: nearly all actives have a fitted effect of over 45% in size; also: potency is read from the fitted curve at half-maximal effect). In a few lines:
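qHTS viability read-out; MDA-kb2 AR-luc; R1881-stimulated; 16 h exposure at 37C, 0% CO2; CellTiter-Fluor, 30 min; fluorescence intensity.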

The target in assay [17] is Androgen receptor (Homo sapiens) (UniProt P10275). The assay can be described thus: qHTS assay to identify small molecule antagonists of the androgen receptor (AR) signaling pathway (AID 743035; active = well fitted inhibition curve with a large enough effect in the signal ratio in the repeat runs, not every such curve was filed as active; inconclusive = weak or mixed curves, or effect the other way; inactive = no such curve, though single readings can be large or run the other way; the % refers to the signal ratio). The essentials:
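Reporter HEK293 cells were exposed to compounds and R1881 overnight (16 h, 37C); beta-lactamase activity was then quantified by FRET fluorescence.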

Assay [18] has the same target. The assay can be described thus: qHTS assay to identify small molecule agonists of the androgen receptor (AR) signaling pathway (AID 743036; active = well fitted activation curve with a large enough effect in the signal ratio in the repeat runs, with a control signal flat, not every such curve was filed as active; inconclusive = weak or mixed curves, or effect the other way; inactive = no such curve, though single readings can be large or run the other way; the % refers to the signal ratio). In a few lines: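 Following a 4 h settling period, AR-UAS-bla HEK293 cells were dosed with compounds for 16 h at 37C. A 2 h room-temperature incubation with LiveBLAzer B/G FRET substrate preceded the fluorescence measurement.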

For assay [19] the target is unchanged. The assay can be described thus: qHTS assay to identify small molecule agonists of the androgen receptor (AR) signaling pathway using the MDA cell line (AID 743040; also: potency is read from the fitted curve at half-maximal effect; nearly all actives have a fitted effect of over 20% in size). The essentials:
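Agonist activity is measured as luciferase luminescence in human MDA-kb2 cells whose MMTV reporter responds to both AR and GR. Compounds in DMSO incubate 16 h at 37C, 0% CO2, and ONE-Glo is read after 30 min.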

The target is the same in assay [20]. The assay can be described thus: qHTS assay to identify small molecule antagonists of the androgen receptor (AR) signaling pathway using the MDA cell line (AID 743042; also: nearly all actives have a fitted effect of over 55% in size). In a few lines:
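MDA-kb2 cells (human breast carcinoma, stably carrying an MMTV-luciferase reporter responsive to AR and GR) were plated at 3,000 cells/well and preincubated 5 hr at 37C, then given compound plus R1881 agonist for 16 h. ONE-Glo luminescence was read.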

Where “and” joins values, the source holds several entries; their conditions need not be identical. Equal entries are not always repeated. A structure can be active in one record and inactive in another. Calls of active or inactive are those of the source. Unless noted, calls follow the shape of the dose curve; as a rule, active = well fitted curve in the direction sought with a large enough effect in the repeat runs; inconclusive = weak or mixed curves; inactive = no such curve, though single readings can be large; an effect the other way counts as inactive or inconclusive.

Chain of Androgen receptor (Homo sapiens) (P10275 whole entry, looked up): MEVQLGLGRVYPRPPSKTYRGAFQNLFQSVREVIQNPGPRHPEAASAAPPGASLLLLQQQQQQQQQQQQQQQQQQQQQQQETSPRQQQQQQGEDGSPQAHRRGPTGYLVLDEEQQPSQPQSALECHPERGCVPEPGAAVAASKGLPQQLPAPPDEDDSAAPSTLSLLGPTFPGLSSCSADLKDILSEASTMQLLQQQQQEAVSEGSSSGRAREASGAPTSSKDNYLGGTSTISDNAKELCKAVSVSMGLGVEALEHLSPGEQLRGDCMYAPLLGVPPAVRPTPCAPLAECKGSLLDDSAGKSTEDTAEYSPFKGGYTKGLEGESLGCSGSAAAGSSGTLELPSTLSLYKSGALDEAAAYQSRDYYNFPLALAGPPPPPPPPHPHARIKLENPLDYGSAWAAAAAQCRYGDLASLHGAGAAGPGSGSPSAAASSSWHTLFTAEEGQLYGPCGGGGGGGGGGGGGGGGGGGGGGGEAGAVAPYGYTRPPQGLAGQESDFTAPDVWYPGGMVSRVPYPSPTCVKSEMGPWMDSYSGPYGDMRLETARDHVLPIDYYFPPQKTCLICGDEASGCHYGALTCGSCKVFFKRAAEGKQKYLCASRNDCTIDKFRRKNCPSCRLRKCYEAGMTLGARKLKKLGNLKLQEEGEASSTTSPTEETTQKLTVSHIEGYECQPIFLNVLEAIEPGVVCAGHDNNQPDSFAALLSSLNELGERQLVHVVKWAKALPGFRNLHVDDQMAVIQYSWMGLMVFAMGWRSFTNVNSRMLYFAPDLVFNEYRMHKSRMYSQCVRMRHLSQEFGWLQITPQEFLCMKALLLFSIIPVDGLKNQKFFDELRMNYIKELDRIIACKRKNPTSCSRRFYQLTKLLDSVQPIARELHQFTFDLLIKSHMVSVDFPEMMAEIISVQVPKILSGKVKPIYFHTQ
Chain of Glucocorticoid receptor (Homo sapiens) (P04150 whole entry, looked up): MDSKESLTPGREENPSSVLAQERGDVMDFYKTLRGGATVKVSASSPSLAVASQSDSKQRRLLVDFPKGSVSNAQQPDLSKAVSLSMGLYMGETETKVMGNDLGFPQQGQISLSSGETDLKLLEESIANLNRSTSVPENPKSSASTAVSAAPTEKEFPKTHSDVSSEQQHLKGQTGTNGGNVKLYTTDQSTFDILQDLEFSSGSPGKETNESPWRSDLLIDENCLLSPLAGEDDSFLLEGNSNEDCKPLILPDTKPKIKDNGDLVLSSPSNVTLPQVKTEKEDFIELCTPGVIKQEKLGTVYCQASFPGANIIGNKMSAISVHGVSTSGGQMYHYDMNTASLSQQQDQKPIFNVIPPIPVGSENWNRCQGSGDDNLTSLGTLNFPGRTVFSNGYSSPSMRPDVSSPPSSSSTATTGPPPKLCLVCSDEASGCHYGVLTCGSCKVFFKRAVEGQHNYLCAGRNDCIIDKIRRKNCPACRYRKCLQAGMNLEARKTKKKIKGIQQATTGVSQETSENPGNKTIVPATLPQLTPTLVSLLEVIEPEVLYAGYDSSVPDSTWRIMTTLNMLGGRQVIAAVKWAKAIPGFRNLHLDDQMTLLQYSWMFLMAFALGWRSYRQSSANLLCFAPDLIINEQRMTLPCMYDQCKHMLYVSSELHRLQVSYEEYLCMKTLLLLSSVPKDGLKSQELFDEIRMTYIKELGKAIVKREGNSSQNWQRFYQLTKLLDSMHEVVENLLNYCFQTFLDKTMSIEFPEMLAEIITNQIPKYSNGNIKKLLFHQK

With `Cc1c(N)nc([C@H](CC(N)=O)NC[C@H](N)C(N)=O)nc1C(=O)N[C@H](C(=O)N[C@H](C)[C@@H](O)[C@H](C)C(=O)N[C@H](C(=O)NCCc1nc(-c2nc(C(=O)NCCCCN=C(N)N)cs2)cs1)[C@@H](C)O)[C@@H](O[C@@H]1O[C@@H](CO)[C@@H](O)[C@H](O)[C@@H]1O[C@H]1O[C@H](CO)[C@@H](O)[C@H](OC(N)=O)[C@@H]1O)c1cnc[nH]1`, the molecule was called inactive in [1], in [3], in assay [4] and in assay [5]. The Potency entry in assay [2], in assay [6], in [7], in assay [8], in [10] and in assay [11] was “inactive” each time. Besides, the Potency result in assay [15] and in assay [16] was “inactive” throughout. Also, the Potency in assay [9] is 848 nM [inconclusive] (active) and inactive; in assay [12] it was 4.22 µM (active) and 1.5 µM (active); in [13], 1.33 µM (active); in assay [14], 211 nM (active) and 37.6 nM (active).

`CCCCCCCC1CCC(=O)O1` (centres undefined): the molecule was called inactive in assay [1], in [3], in assay [4] and in assay [5]. The Potency result in [2], in [6], in [7] and in assay [8] was “inactive” throughout.

As for `O=C(CCN1CCC(c2ccccc2)C1)c1ccc2c(c1)OCCO2` (centres undefined), the call in [1], in [3], in assay [4] and in assay [5] was inactive. Further, the Potency entry in assay [2], in assay [6], in assay [7], in assay [8], in assay [9] and in assay [11] was “inactive” throughout. In addition, in assay [15], the Potency result was “inactive”. In addition, the Potency in assay [12] was 2.66 µM (active); in assay [13], 4.73 µM (active); in [16], 29.8 µM (active).

For `COc1cc2c(c(OC)c1OC)-c1c(cc3c(c1OC)OCO3)C[C@@H](C)[C@](C)(O)C2`, the molecule was classed as inactive in [1], in assay [3], in assay [4] and in assay [5]. Besides, the Potency entry in [2], in assay [6], in [7], in [8], in [9] and in assay [10] was “inactive” throughout. In addition, the Potency result in [11], in assay [13], in assay [15] and in [16] was “inactive” each time.

On to `COc1ccc(/C=N/NC(=O)c2ccncc2)c(C(=O)O)c1OC`, for which the molecule was classed as inactive in assay [1], in [3], in assay [4] and in assay [5]. Moreover, the Potency entry in [2], in assay [6], in [7], in assay [8], in [9] and in assay [11] was “inactive” in each case. Further, the Potency entry in assay [12], in assay [13], in [15] and in [16] was “inactive” each time.

Consider `C[C@H](Cc1ccc(O)c(O)c1)[C@@H](C)Cc1ccc(O)c(O)c1`, for which the result in assay [1], in assay [3], in [4] and in assay [5] was inactive. Also, the Potency result in assay [2], in [6], in [7], in assay [8], in assay [9] and in assay [11] was “inactive” each time. Also, the Potency entry in assay [15] and in [16] was “inactive” each time. For the same molecule, the Potency in assay [12] was 10.6 µM (active); in assay [13], 23.7 µM (active); in assay [14] it was 10.6 µM (active).

For the molecule `CCCOC(=O)c1ccccc1O`, the call in assay [1], in [3], in [4] and in assay [5] was inactive. Also, the Potency entry in assay [2], in assay [6], in [7], in assay [8], in assay [9] and in [11] was “inactive” each time. The Potency entry in assay [12], in assay [14], in assay [15] and in assay [16] was “inactive” in each case.

For the molecule `CCOc1cc(CC(=O)N[C@@H](CC(C)C)c2ccccc2N2CCCCC2)ccc1C(=O)O`, the molecule was called inactive in assay [1], in assay [3], in assay [4] and in assay [5]. Besides, the Potency entry in assay [2], in assay [6], in [7], in [8], in assay [11] and in assay [12] was “inactive” in each case. Moreover, the Potency result in assay [13], in assay [14], in [15], in [17], in assay [18] and in assay [16] was “inactive” throughout. For the same molecule, the Potency entry in [20] is “inactive”. The Potency in [9] is 8.11 µM (active); in [19] it was 11.4 µM (active).
